The source of these data is PubChem BioAssay (NCATS).

Records with an inconclusive call do not appear. Values without a mark were called inactive. Activity calls are given as the source filed them. The call rests on the fitted dose curve; in most records, active means well fitted curve in the direction sought with a large enough effect; inconclusive means small, poorly fitted or top-dose-only effect, or another doubt; inactive means no such curve, though single readings can be large; an effect the other way counts as inactive or inconclusive.

One test is described as follows: P-glycoprotein substrates identified in KB-8-5-11 adenocarcinoma cell line, qHTS therapeutic library screen (AID 1346987). Further: nearly all actives have a fitted effect of over 65% in size. On activity change, negative = cytotoxicity: on the % scale 0 is the no-effect control and ±100 the full control effect. Particulars: KB-8-5-11 (P-gp overexpressing) viability, CellTiter-Glo, 72 h; series mostly up to 44.5 µM; activity change, negative = cytotoxicity: at the top concentration. An outline of the steps: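 In this qHTS, P-gp-rich KB-8-5-11 cells received library compounds across a concentration range. Viability was quantified by luminescence after 72 h at 37 degree C.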
As to `CN(N=O)C(=O)N[C@@H]1[C@@H](O)[C@H](O)[C@@H](CO)O[C@@H]1O`, the “activity change, negative = cytotoxicity” value is -6.47% [at 17.3 µM].
The same measure, in the same setting: under `CN(C)CCCO[C@@H]1[C@H]2OC(C)(C)O[C@H]2O[C@@H]1C(O)CO` (some centres not stated) stands 0.872%; under `O=c1cc[nH]c(=S)[nH]1`, 4.46%.
`Nc1ccc(S(=O)(=O)Nc2ccccc2)cc1`: the “activity change, negative = cytotoxicity” value was 0.772%.
For `O=c1cc(CO)occ1O`, the Potency entry was “inactive”.
Take `COc1cc(C)c(Cc2cnc(N)nc2N)cc1OC`: the “activity change, negative = cytotoxicity” value is -7.4%.
On to `CC(C)(C)C(=O)C(Oc1ccc(Cl)cc1)n1ccnc1` (configuration not stated), for which the “activity change, negative = cytotoxicity” value is -6.25%.
On to `COc1cc2[nH]c(=O)[nH]c(=O)c2cc1OC`, for which the “activity change, negative = cytotoxicity” value is 21.8% [at 17.3 µM].
As for `COc1ccc(S(=O)(=O)Nc2nnc(CC(C)C)s2)cc1`, the Potency result was “inactive”.
For the compound `CCC(=O)Nc1ccc(O)cc1`, the “activity change, negative = cytotoxicity” value is 10.8%.
`CC1(C)[C@@H]2CC[C@@]1(C)C(=O)C2`: the “activity change, negative = cytotoxicity” value is -20.7%.
`CN1CCOC(c2ccccc2)c2ccccc2C1` (configuration not stated): the Potency entry was “inactive”.
On to `CCN(CC)C(=O)Nc1ccc(OCC(O)CNC(C)(C)C)c(C(C)=O)c1` (configuration not stated), for which the Potency entry is “inactive”.
In the case of `CCCCOc1cc(C(=O)OCCN(CC)CC)ccc1N`, the Potency entry is “inactive”.

The next test in a line: NS1 protein of Zika virus - qHTS assay to identify small molecule inhibitors in human HEK 293 cells (AID 1347053).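 Further: plate controls were infected untreated cells for no effect and uninfected cells for full effect; nearly all actives have a fitted effect of over 55% in size.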 Particulars: HEK293 ZIKV MR766 infection, NS1 TR-FRET, 24 h; series mostly up to 46.1 µM; activity change, negative = inhibition: at the top concentration. The essentials: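 Compound-treated (1 h pre-infection) HEK 293 cells infected with ZIKV MR766, MOI = 0.5; after 24 h at 37 C, NS1 read by TR-FRET; data normalized to uninfected and infected controls.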
(In qHTS, concentration-response curves come from the screen itself.)
Take `CC(=O)NC(Cc1ccccc1)C(=O)O` (configuration not stated): the “activity change, negative = inhibition” value is 1.31%.
On the same count and under the same terms, under `CS(=O)(=O)c1ccc([C@@H](O)[C@@H](CF)NC(=O)C(Cl)Cl)cc1` stands 11.9%.
Consider `Nc1nc2c(ncn2CCC(CO)CO)c(=O)[nH]1`, for which the “activity change, negative = inhibition” value is -24.6%.
On the same count and under the same terms, under `Cc1cccc(Nc2cc(Cl)nc(SCC(=O)O)n2)c1C` stands -1.33%; under `CC(C)(C)NCC(O)COc1ccc(NC(=O)NC2CCCCC2)cc1` (configuration not stated), -5.42%; under `O=C1NS(=O)(=O)c2ccccc21`, -4.49%.
For `O=C(O)c1ccccn1`, the “activity change, negative = inhibition” value was -8.2%.
Turning to `CC(C)(O)c1ccccc1CC[C@@H](SCC1(CC(=O)O)CC1)c1cccc(/C=C/c2ccc3ccc(Cl)cc3n2)c1`, the “activity change, negative = inhibition” value was 3.94%.
For `COc1ccccc1O`, the “activity change, negative = inhibition” value was 1.12% [at 92.8 µM].
`Cc1c(Cl)cccc1Nc1ccccc1C(=O)O`: the “activity change, negative = inhibition” value is 11.2%.
Take `N[C@@H](CSSC[C@H](N)C(=O)O)C(=O)O`: the activity change, negative = inhibition is -26.2% [at 0.593 µM].
Take `CCCCCCCCCCCCOS(=O)(=O)O`: the “activity change, negative = inhibition” value is 3.99%.
Same read-out and setting: for `C[C@@H]1CN(c2c(F)c(F)c3c(=O)c(C(=O)O)cn(C4CC4)c3c2F)C[C@H](C)N1` the value was 0.52% [at 20.1 µM]; for `O=C1O[C@H](CO)[C@@H](O)[C@H](O)[C@H]1O`, 2.76%; for `CC(=O)Nc1ccc(/C=N/NC(N)=S)cc1`, -3.31%.
On to `O=C(O)CC(O)C(=O)O` (configuration not stated), for which the “activity change, negative = inhibition” value is -10.3%.
Consider `C[C@@H]1CC[C@@]2(OC1)O[C@H]1C[C@H]3[C@@H]4CC[C@H]5C[C@@H](O)CC[C@]5(C)[C@H]4CC(=O)[C@]3(C)[C@H]1[C@@H]2C`, for which the activity change, negative = inhibition is -2.82% [at 4.81 µM].
For the compound `N[C@H]1C(O)O[C@H](CO)[C@@H](O)[C@@H]1O` (some centres not stated), the “activity change, negative = inhibition” value is -0.219%.
With `C[C@H](N)[C@H](O)c1cccc(O)c1`, the “activity change, negative = inhibition” value is -9.4%.
For the compound `CCCCN1CCCC[C@H]1C(=O)Nc1c(C)cccc1C`, the “activity change, negative = inhibition” value is 8.16%.
As for `CN(N=O)C(=O)N[C@@H]1[C@@H](O)[C@H](O)[C@@H](CO)O[C@@H]1O`, the “activity change, negative = inhibition” value was -10.5%.
Turning to `CN(C)CCCO[C@@H]1[C@H]2OC(C)(C)O[C@H]2O[C@@H]1C(O)CO` (some centres not stated), the “activity change, negative = inhibition” value was -0.902%.
As for `O=c1cc[nH]c(=S)[nH]1`, the “activity change, negative = inhibition” value was 4.25%.
Still for that read-out and setting: for `Nc1ccc(S(=O)(=O)Nc2ccccc2)cc1` the value was -4.08%; for `O=c1cc(CO)occ1O`, -5.22%; for `COc1cc(C)c(Cc2cnc(N)nc2N)cc1OC`, 0.306%.
Turning to `CC(C)(C)C(=O)C(Oc1ccc(Cl)cc1)n1ccnc1` (configuration not stated), the “activity change, negative = inhibition” value was -0.558%.
Take `COc1cc2[nH]c(=O)[nH]c(=O)c2cc1OC`: the “activity change, negative = inhibition” value was -7.25%.
`COc1ccc(S(=O)(=O)Nc2nnc(CC(C)C)s2)cc1`: the “activity change, negative = inhibition” value is -1.97%.
In the case of `CCC(=O)Nc1ccc(O)cc1`, the “activity change, negative = inhibition” value is 3.92%.
Same read-out and setting: for `CC1(C)[C@@H]2CC[C@@]1(C)C(=O)C2` the value was -11.7%; for `CN1CCOC(c2ccccc2)c2ccccc2C1` (configuration not stated), 0.153%; for `CCN(CC)C(=O)Nc1ccc(OCC(O)CNC(C)(C)C)c(C(C)=O)c1` (configuration not stated), 7.19%.
On to `CCCCOc1cc(C(=O)OCCN(CC)CC)ccc1N`, for which the “activity change, negative = inhibition” value is -1.7%.

A further test is described as follows: qHTS of pediatric cancer cell lines to identify multiple opportunities for drug repurposing: Primary screen for TC32 cells (AID 1347089). Further: on the % scale 0 is the no-effect control and ±100 the full control effect; nearly all actives have a fitted effect of over 60% in size. Particulars: TC32 Ewing sarcoma viability, CellTiter-Glo luminescence, 48 h; series mostly up to 45.8 µM; activity change, negative = cytotoxic: at the top concentration. The essentials: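 qHTS, TC32, 48 h drug treatment, CellTiter-Glo luminescence as a proxy for metabolically active cells; primary top concentration 46 µM (MIPE 11-pt, NPC 8-pt); confirmatory 11-pt.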
For the compound `CC(=O)NC(Cc1ccccc1)C(=O)O` (configuration not stated), the “activity change, negative = cytotoxic” value is 1.6%.
As for `CS(=O)(=O)c1ccc([C@@H](O)[C@@H](CF)NC(=O)C(Cl)Cl)cc1`, the “activity change, negative = cytotoxic” value is 1.8%.
Consider `Nc1nc2c(ncn2CCC(CO)CO)c(=O)[nH]1`, for which the “activity change, negative = cytotoxic” value was 5.12%.
For `Cc1cccc(Nc2cc(Cl)nc(SCC(=O)O)n2)c1C`, the “activity change, negative = cytotoxic” value is 3.71%.
Consider `CC(C)(C)NCC(O)COc1ccc(NC(=O)NC2CCCCC2)cc1` (configuration not stated), for which the “activity change, negative = cytotoxic” value is 14.3%.
Consider `O=C1NS(=O)(=O)c2ccccc21`, for which the “activity change, negative = cytotoxic” value is 14.3%.
Turning to `O=C(O)c1ccccn1`, the “activity change, negative = cytotoxic” value is 7.65%.
Same read-out and setting: for `CC(C)(O)c1ccccc1CC[C@@H](SCC1(CC(=O)O)CC1)c1cccc(/C=C/c2ccc3ccc(Cl)cc3n2)c1` the value was 10.2%; for `COc1ccccc1O`, 8.57% [at 92.2 µM]; for `Cc1c(Cl)cccc1Nc1ccccc1C(=O)O`, 15.2%.
For the compound `N[C@@H](CSSC[C@H](N)C(=O)O)C(=O)O`, the activity change, negative = cytotoxic was 5.9% [at 0.594 µM].
For `CCCCCCCCCCCCOS(=O)(=O)O`, the “activity change, negative = cytotoxic” value was 2.27%.
As to `C[C@@H]1CN(c2c(F)c(F)c3c(=O)c(C(=O)O)cn(C4CC4)c3c2F)C[C@H](C)N1`, the “activity change, negative = cytotoxic” value was 13% [at 16 µM].
On the same count and under the same terms, for `O=C1O[C@H](CO)[C@@H](O)[C@H](O)[C@H]1O` the value was 12.4%; for `CC(=O)Nc1ccc(/C=N/NC(N)=S)cc1`, 9.26%; for `O=C(O)CC(O)C(=O)O` (configuration not stated), 15.5%.
As to `C[C@@H]1CC[C@@]2(OC1)O[C@H]1C[C@H]3[C@@H]4CC[C@H]5C[C@@H](O)CC[C@]5(C)[C@H]4CC(=O)[C@]3(C)[C@H]1[C@@H]2C`, the activity change, negative = cytotoxic was 10.8% [at 4.81 µM].
Consider `N[C@H]1C(O)O[C@H](CO)[C@@H](O)[C@@H]1O` (some centres not stated), for which the “activity change, negative = cytotoxic” value is 11%.
For `C[C@H](N)[C@H](O)c1cccc(O)c1`, the “activity change, negative = cytotoxic” value is 14.9%.
As to `CCCCN1CCCC[C@H]1C(=O)Nc1c(C)cccc1C`, the “activity change, negative = cytotoxic” value is -8.75%.
Take `CN(N=O)C(=O)N[C@@H]1[C@@H](O)[C@H](O)[C@@H](CO)O[C@@H]1O`: the “activity change, negative = cytotoxic” value was -1.62%.
Consider `CN(C)CCCO[C@@H]1[C@H]2OC(C)(C)O[C@H]2O[C@@H]1C(O)CO` (some centres not stated), for which the “activity change, negative = cytotoxic” value is 4.54%.
Same read-out and setting: for `O=c1cc[nH]c(=S)[nH]1` the value was 0.833%.
In the case of `Nc1ccc(S(=O)(=O)Nc2ccccc2)cc1`, the “activity change, negative = cytotoxic” value is 17.6%.
Take `O=c1cc(CO)occ1O`: the “activity change, negative = cytotoxic” value was 9.04%.
On the same count and under the same terms, under `COc1cc(C)c(Cc2cnc(N)nc2N)cc1OC` stands 11.4%; under `CC(C)(C)C(=O)C(Oc1ccc(Cl)cc1)n1ccnc1` (configuration not stated), 9.15%.
On the same count and under the same terms, for `COc1cc2[nH]c(=O)[nH]c(=O)c2cc1OC` the value was 15.5%; for `COc1ccc(S(=O)(=O)Nc2nnc(CC(C)C)s2)cc1`, 5.72%.
With `CCC(=O)Nc1ccc(O)cc1`, the “activity change, negative = cytotoxic” value was 23.2%.
For `CC1(C)[C@@H]2CC[C@@]1(C)C(=O)C2`, the “activity change, negative = cytotoxic” value was 10.2%.
On the same count and under the same terms, under `CN1CCOC(c2ccccc2)c2ccccc2C1` (configuration not stated) stands 6.28%; under `CCN(CC)C(=O)Nc1ccc(OCC(O)CNC(C)(C)C)c(C(C)=O)c1` (configuration not stated), 9.8%.
For `CCCCOc1cc(C(=O)OCCN(CC)CC)ccc1N`, the “activity change, negative = cytotoxic” value was 6.74%.
